# Data: ChEMBL document CHEMBL1157539, “Thousands of chemical starting points for antimalarial lead identification” (Nature, 2010)
# Test system: HepG2
# Experiment: GSK_TCMDC: Percent inhibition of human HepG2 cell line. Test compounds present at 10uM.
# Format: functional
row,Compound,Inhibition [%]
1,Cc1ccc(Cl)cc1N1CCN(CCCNC(=O)C2CCN(c3nc4ccccc4[nH]3)CC2)CC1,41
2,Br.CCCC1N=C(N)N=C(N)N1c1ccc(C)cc1 (stereo not given),1
3,Cc1ccccc1C1CCN(C2CCC(NC(=O)c3ccc(-c4cccs4)s3)CC2)CC1 (stereo not given),58
4,COc1cc(NC(=O)c2ccc3oc4ccccc4c3c2)ccc1OCCN1CCCCC1.Cl,12
5,Cc1ccc(CNC(=O)[C@H](Cc2ccccc2)Nc2cc(C)nc(Nc3ccccc3)n2)cc1.O=C(O)C(F)(F)F,16
6,COc1ccc2nccc([C@@H](O)CN3CCC(NC/C=C/c4cccnc4)CC3)c2c1.CS(=O)(=O)O,0
7,CSc1ccc(NC(=O)Nc2cc(C)nc3ccccc23)cc1,7
8,COc1ccc(Nc2nc(NC3CCCC3)cc(-c3ccc(OC)cc3)n2)cc1,12
9,Nc1ncc(-c2ccsc2)c2ccc(-c3cnc[nH]3)cc12,31
10,COc1cc(-c2nc(-c3ccc(C(=O)c4ccc(F)cc4)cc3)c(-c3ccccc3)[nH]2)cc(OC)c1O,0
11,CCCNC(=O)c1ccnc(-c2ccc(CNC3Cc4ccccc4C3)cc2)c1.O=C(O)C(F)(F)F,24
12,CCN(CCC1(c2ccc(Cl)c(Cl)c2)CN(C(=O)c2cc(OC)c(OC)c(OC)c2)CCO1)C1CC2c3ccccc3CC21 (stereo not given),26
13,CCS(=O)(=O)c1ccc(OC)c(Nc2nccc(-c3c(-c4cccc(NC(=O)c5c(F)cccc5F)c4)nn4ncccc34)n2)c1,27
14,Cc1cccc2nc(-c3ccc(-c4cccc(CNCc5ccccc5)c4)cc3)[nH]c12.O=C(O)C(F)(F)F,3
15,CCOC(=O)c1nc(-c2ccccc2)[nH]c1-n1nc(C)cc1C,7
16,CCOc1ccc(-c2nonc2NC(=O)CC(C)C)cc1OCC,0
17,FC(F)(F)c1ccc(-c2ccc(CNC3CCN(CCN4CCOCC4)CC3)cc2)cc1,44
18,CC(C)NCc1ccc(OCc2cccc(COc3ccc(CNC(C)C)cc3I)c2)c(I)c1.Cl,100
19,Cc1ccc(N2CCN(C(=O)c3cccc(-c4cncc5nc(-c6ccco6)n(C)c45)c3)CC2)nc1,0
20,O=C(O)C(F)(F)F.c1ccc(CNCc2cccc(-c3ccc(-c4nc5ccccc5[nH]4)cc3)c2)cc1,10

row,Compound,Inhibition [%]
1,CC1CN(c2ccc(NC(=O)c3ccc(F)cc3)cc2)CCN1Cc1cccc(F)c1.O=C(O)C(F)(F)F (stereo not given),11
2,Cc1csc(-c2nc(NCCc3c(C)noc3C)ncc2-c2ccsc2)n1,6
3,CCS(=O)(=O)N1CCN(c2nc(-c3ccccc3)nc(COC)c2Cc2ccccc2F)CC1,0
4,O=C(NCc1cccc(C(F)(F)F)c1)[C@@H]1CCCN1C(=O)c1ccc(O)c(-c2ccc(Cl)c(Cl)c2)c1,0
5,CN(C)Cc1cccc(-c2cc3c(-c4cnn(C)c4)c(Cl)cnc3[nH]2)c1,75
6,CC(C)COc1ccc2ccccc2c1CNCCCCCCNCc1c(OCC(C)C)ccc2ccccc12.CS(=O)(=O)O,99
7,CC1(C(=O)Nc2ccc([N+](=O)[O-])cc2O)CC2c3ccccc3C1c1ccccc12 (stereo not given),37
8,Cn1cnc(CCNC(=O)c2ccc(-c3ccc(-c4nc5cc(F)ccc5[nH]4)cc3)cc2)c1,17
9,O=C(NCCNc1ccnc(Nc2ccc(F)cc2)n1)c1cc2ccccc2s1,0
10,COCCNCc1ccc(-c2ccc(CNc3ccc4ncccc4c3)cc2)cc1.O=C(O)C(F)(F)F,41
11,CCN(CC)S(=O)(=O)n1ncc2c3c(N)nc(N)nc3ccc21.Cl,67
12,CCCNC(=O)c1ccc(N2CCC(c3ccccc3C)CC2)nc1.O=C(O)C(F)(F)F,6
13,CC(=O)c1sc(NC(=O)Nc2ccc(C)cc2C)nc1C,5
14,O=C(O)C(F)(F)F.Oc1ccc(CCCNc2nc(NCc3cccc4ccccc34)nc(NC3CCNCC3)n2)cc1,8
15,FC(F)(F)c1ccc2[nH]c(-c3cccc(-c4ccc(CNCc5ccccc5)cc4)c3)nc2c1.O=C(O)C(F)(F)F,25
16,COc1ccc(/C=C/C(=O)N2CCc3cc4nccc(N5CCN6CCC[C@H]6C5)c4cc32)cc1,0
17,Cc1noc(C)c1-c1ccc2c(Nc3ccccc3C(C)(C)C)c(C(=O)NC3CCCC3)cnc2c1.Cl,27
18,O=C(NC(CCCN1CCC(c2ccccc2)CC1)c1ccc(Cl)c(Cl)c1)c1cc(C(F)(F)F)cc(C(F)(F)F)c1 (stereo not given),33
19,CCCc1cc(OC)c(C[C@@H]2c3cc(O)c(Cl)cc3CCN2C)cc1OC.Cl,3
20,CS(=O)(=O)CCNCc1nc(-c2ccc3c(=O)[nH]cnc3c2)cs1,81
